# FLuc inh-1: inhibitors of firefly (Photinus pyralis) luciferase; purified P. pyralis luciferase, luminescence, biochemical; Potency, µM (series often up to 115 µM), usual class: inhibitors; actives 2.5% (n = 76,000); further: on the % scale 0 is the no-effect control and ±100 the full control effect; nearly all actives have a fitted effect of over 65% in size
#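 Biochemical qHTS: compound (6-point titration) added to 10uM D-luciferin plus 10uM ATP in Tris acetate pH 7.5 buffer with Mg, Tween-20 and BSA, then purified enzyme at 10nM; light output imaged.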
# 3T3 cytotox: NIH 3T3 cell cytotoxicity | NIH 3T3 viability, CellTiter-Glo ATP luminescence, 48-72 h | Potency, µM (series often up to 96.7 µM), for inactives: at the top dose activity change, negative = cytotoxicity, most hits filed as inhibitors | actives 4.3% (n = 94,000); further: on the % scale 0 is the no-effect control and ±100 the full control effect; nearly all actives have a fitted effect of over 55% in size
#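 Viability of NIH 3T3 cells after 48 or 72 hr compound treatment at 37 °C was assessed by CellTiter-Glo, with luminescence imaged following a 10 min room-temperature step.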
# HEK293 tox: HEK 293 cell cytotoxicity. actives 6.6% (n = 94,000). HEK 293 viability, ATP luminescence (CellTiter-Glo), 48-72 h. Potency, µM (doses to about 115 µM), for the others: at the top dose activity change, negative = cytotoxicity, most hits filed as inhibitors; further: on the % scale 0 is the no-effect control and ±100 the full control effect; nearly all actives have a fitted effect of over 60% in size
#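 CellTiter-Glo luminescence (cellular ATP) was read after 48 or 72 hr of compound exposure at 37 degree Celsius. Cells were HEK 293 plated at 250 cells/well.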
# GPT2 inhibitor: blocks human glutamate pyruvate transaminase 2; Recombinant GPT2, coupled pyruvate oxidase/HRP Amplex Red fluorescence; Q8TD30; actives 0.25% (n = 100,000); Potency, µM (titrated, usually from 57.7 µM), for the others: top-dose activity change, negative = inhibition, hits mostly inhibitors; further: on the % scale 0 is the no-effect control and ±100 the full control effect; nearly all actives have a fitted effect of over 60% in size
#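 Recombinant GPT2 (10ng/uL) with 250uM a-KG and 2mM L-alanine, 30 min at room temperature, in HEPES pH 7.5 buffer. Pyruvate detected by pyruvate oxidase/HRP/Amplex Red fluorescence after 30 min in the dark; AOA (50uM) as positive control.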
# NPR1 antag: human Npr1 receptor antagonism; P16066; HEK293 hNpr1 GloSensor cGMP, ANP-stimulated luminescence; Potency, µM (series often up to 46.3 µM), for the others: at the top dose activity change, negative = inhibition, actives largely listed as inhibitors; actives 1.6% (n = 76,000); AID 1347048; calls by dose curve; further: on the % scale 0 is the no-effect control and ±100 the full control effect; nearly all actives have a fitted effect of over 60% in size
#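 Compound pre-incubated 30 min at room temperature on GloSensor-loaded HEK293 cells stably carrying hNpr1 and the pGS-40F cGMP biosensor. Stimulation uses hNppA at 0.1 nM final; luminescence is taken at baseline and 20 min post-agonist.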
# FLuc SDR no ATP: firefly luciferase binding stabilization, ATP absent | shares compounds with FLuc inh-1 | Purified FLuc-C-HiBiT, Nano-Glo HiBiT luminescence, no ATP | Potency, µM (series often up to 32.7 µM), for the others: at the highest dose activation (signal gain), usual class: activators | actives 7.8% (n = 1,300) | AID 1963318; further: nearly all actives have a fitted effect of over 55% in size
# FLuc SDR ATP: binders stabilizing firefly luciferase, plus ATP. purified FLuc-C-HiBiT + ATP, HiBiT complementation luminescence. Potency, µM (titrated, usually from 32.7 µM), inactives show at the top dose activation (gain of signal), most hits filed as activators. actives 8.7% (n = 1,300). shares compounds with FLuc inh-1;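 further: signal reports ligand binding via conformational change of the enzyme rather than luciferase catalysis; % of control where 0% means no effect; nearly all actives have a fitted effect of over 55% in size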
# FLuc inh-2: blocks firefly luciferase enzymatic activity; shares compounds with FLuc inh-1; Potency, µM (doses to about 32.7 µM), without a hit: at the highest dose activity change, negative = inhibition, usual class: inhibitors; AID 1963320; actives 42% (n = 1,300); purified FLuc-C-HiBiT enzyme, luciferin luminescence; further: on the % scale 0 is the no-effect control and ±100 the full control effect; nearly all actives have a fitted effect of over 70% in size
# * hit, by the source's call; i = inactive; ? = inconclusive; · = no result given; [ ] = another dose, or the depositor's remark. Only some compounds are listed: those with a hit (about 10% of all), similar ones and a draw of the others. Unless noted, the call rests on the fitted dose curve; in most records, active means well fitted curve in the direction sought with a large enough effect; inconclusive means small, poorly fitted or top-dose-only effect, or another doubt; inactive means no such curve, though single readings can be large; an effect the other way counts as inactive or inconclusive. Potency means the concentration at half of the fitted maximal effect.
SMILES,FLuc inh-1,3T3 cytotox,HEK293 tox,GPT2 inhibitor,NPR1 antag,FLuc SDR no ATP,FLuc SDR ATP,FLuc inh-2
CN(CCc1ccccn1)[C@H]1[C@@H]2OC[C@@H](O2)[C@@H](NCc2ccccn2)[C@@H]1O,i,3%[174 µM],i,-18%[88.5 µM],4%[70.6 µM],·,·,·
Cc1ccc(NC(=O)N2CCc3c(C(=O)NCCc4ccccn4)cccc32)cc1,5.6µM*,?,?,?,-20%,?,11µM*,4.4µM*
Cc1noc(C)c1CC(=O)N1CCOc2c(cc(-c3nc4ccccc4s3)cc2OC2CCOC2)C1 (stereo not given),·,·,·,·,·,12%,12%,-4%
CCOC(=O)c1cccc(NC(=O)CCc2c(C)nc3cc(-c4ccc(Cl)cc4)nn3c2C)c1,·,·,·,·,·,13%,?,8.8µM*
Cc1ccc(C(=O)NC2CC2)cc1-c1ccc2[nH]ncc2c1,·,·,·,·,·,17%,12%,-16%
COc1ccc(NC(=O)/C(C#N)=C/c2ccc(C)o2)cc1,·,·,·,·,·,22%,17%,?
CNC(=O)c1c[nH]c2cccnc12,·,-44%[174 µM],-40%[230 µM],i,·,·,·,·
COc1ccc(-c2nc3ccccc3s2)cc1NC(C)=O,·,·,·,·,·,15%,15%,?
O=c1cc(-c2cccnc2)nc(-c2ccc(CN3CCCC(F)(F)C3)cc2)[nH]1,i,-3%,4%,i,-1%,·,·,·
O=C(O)c1cccc(-c2noc(-c3cccc(Cl)c3)n2)c1,·,·,·,·,·,12µM*,0.022µM*,0.007µM*
Cc1cc(NC(=O)c2ccccc2F)ccc1-c1nc2ccccc2s1,·,·,·,·,·,18%,14%,?
CC(=O)N1CCC2(CC1)CC(N(Cc1ccc(F)cc1)C1CC1)CCO2 (stereo not given),i,4%,-11%,i,4%,·,·,·
Cc1cc(F)ccc1OC1CN(Cc2ccsc2)C1,i,?,?,-1%[88.5 µM],-1%[70.6 µM],·,·,·
COCCOc1nc(N)c2[nH]c(=O)n(Cc3ccc(C(=O)O)cc3)c2n1,·,·,·,·,·,12%[11.8 µM],7%[11.8 µM],-1%[11.8 µM]
COc1ccc(N2CCN(c3nc(C(=O)N4CCCC(C)C4)cs3)CC2)cc1 (stereo not given),?,?,?,-27%,?,·,·,·
COCCNC(=O)c1cc2c(=O)[nH]c(-c3ccccc3)cn2n1,i,-4%,?,i,4%,·,·,·
CC(=O)NC1(C)CCN(Cc2ccccc2-c2cccc(C(C)=O)c2)C1 (stereo not given),i,?,?,i,1%[70.6 µM],·,·,·
CN(C)c1nc2c(c(=O)[nH]1)CCN(Cc1ccc(Cl)c(F)c1)CC2,i,-19%,-5%,i,-11%,·,·,·
O=S(=O)(c1ccc(F)cc1)N1CCC(OC2CCN(Cc3ccccc3)CC2)CC1,i,?,?,i,0%,·,·,·
O=C(Nc1n[nH]c2cc(-c3ccccc3)ccc12)C1CC1,·,·,·,·,·,18%,11%,?
COc1ccc(C(=O)Nc2cc(S(=O)(=O)c3ccc(Cl)cc3)c(O)c(C)c2C)cc1,·,·,·,·,·,19%,14%,-14%
Cc1cccc(NC(=O)CN2C(=O)NC(c3ccccc3Cl)C3=C2COC3=O)c1C (stereo not given),i,-19%,?,1%,5%,·,·,·
O=C(NC1CCOCC1)c1ccc2c(c1)C1(CCN(CC3CC3)C1)CN2Cc1ccccc1 (stereo not given),i,?,?,-3%,0%,·,·,·
CN1CCC(NC(=O)C(C)(C)Oc2nn(Cc3ncccn3)c3ccccc23)CC1,·,·,·,·,·,14%[49.3 µM],11%[49.3 µM],0%[49.3 µM]
C[C@H](Oc1cc(-n2cnc3ccc(CN4CCN(C)CC4)cc32)sc1C(N)=O)c1ccccc1C(F)(F)F,·,·,·,2%,·,·,·,·
SMILES,FLuc inh-1,3T3 cytotox,HEK293 tox,GPT2 inhibitor,NPR1 antag,FLuc SDR no ATP,FLuc SDR ATP,FLuc inh-2
COCC(=O)N1CCN(C(=O)c2cccnc2)C[C@H]1C(=O)N[C@@H](CC1CCCCC1)C(N)=O,i,i,-1%,-6%,6%,·,·,·
COc1ccc(-c2c(C(=O)NCCc3ccccc3)nc3sccn23)cc1,·,?,?,-11%,·,·,·,·
COc1cccc(CC(=O)NCCn2ccn3nc(-c4ccc(C)cc4C)cc3c2=O)c1,11µM*,?,?,-11%,-2%,?,18%,?
NC(=O)C1CCN(c2ncnc3c2cnn3-c2ccccc2)CC1,·,·,·,·,·,15%,12%,-9%
COc1ccc(-c2nc3ccccc3s2)cc1NC(=O)COc1ccc(C)cc1,·,·,·,·,·,9%,6%,-11%
c1ccc2sc(-c3cc4c(c(OC5CCOC5)c3)OCCN(Cc3cccn3-c3nccs3)C4)nc2c1 (stereo not given),·,·,·,·,·,14%,11%,-3%
CCSc1ccccc1C(=O)Nc1ccc(-c2nc3ccccc3s2)c(O)c1,·,·,·,·,·,14%,10%,-3%
O=C(NCc1ccc2c(c1)OCO2)C1CCN(C(=O)c2ncn3c2COC(c2ccccc2)C3)CC1 (stereo not given),7.9µM*,i,14%,4%,-24%,16%,?,7µM*
C[S+](=O)([O-])NCc1nnc2n1C(C(=O)Nc1ccc(F)cc1)CC2 (stereo not given),·,-8%,5%,-1%,·,·,·,·

# Source: PubChem (National Center for Advancing Translational Sciences (NCATS))
